In the library only some 12% were active in any assay of this set; here they are far more common.
NS1 function inh = qHTS Assay for Inhibitors of Influenza NS1 Protein Function; 0.4% of 270,000 active; Potency, µM (series often up to 46.1 µM), for the others: at the highest dose activity, positive = more growth; calls by dose curve; further: actives are rising curves; nearly all actives have a fitted effect of over 50% in size
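OD600 was taken as the measure of yeast growth restored by compound in an NS1-expressing S. cerevisiae strain. Cells had been washed out of glucose medium and diluted 1:100 into galactose -URA medium, pH 6.0.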
HCV inh = qHTS Assay for Inhibitors of Hepatitis C Virus (HCV); Huh7.5.1 HCVcc-Cre infection, luciferase reporter, 44 h; Potency, µM (doses to about 41.8 µM), for the others: top-dose activity change, negative = inhibition, most hits filed as inhibitors; 3.4% of 340,000 active; AID 651820, 2012; further: on the % scale 0 is the no-effect control and ±100 the full control effect
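Infectious HCVcc-Cre (~0.5 moi) was added to cells just after compound, with cells seeded 4 h earlier at 1,000 per well. Luciferase activity after 44 h culture reported infection; substrate was incubated 15 min at room temperature before reading.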
SARS PLP yeast = qHTS of Yeast-based Assay for SARS-CoV PLP. AID 485353, 2010. 0.19% of 330,000 active. Potency, µM (series often up to 32.9 µM), inactives show at the top dose activity, positive = growth rescue, actives largely listed as activators. S. cerevisiae expressing SARS-CoV PLpro, growth rescue; calls by dose curve; further: 0% is about no effect; nearly all actives have a fitted effect of over 55% in size
AMA1-RON2 inh = qHTS for Inhibitors of AMA1-RON; Towards Development of Antimalarial Drug Lead: Primary Screen. 0.2% of 360,000 active. AlphaScreen AMA1-biotinylated RON2 peptide binding. Plasmodium falciparum AMA1 (3D7) - RON2 peptide interaction. Potency, µM (doses to about 58.2 µM), for inactives: at the top dose activity change, negative = inhibition, hits mostly inhibitors;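 further: 0% = vehicle wells and -100% = peptide control; nearly all actives have a fitted effect of over 45% in size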
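AMA1 (3D7) with his tag at 25 nM final met compounds first, then biotinylated RON2 peptide at 25 nM; detection used donor plus acceptor beads, 10 µg/mL apiece, read by AlphaScreen after 30 min at room temperature.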
Pf growth 96h = Primary qHTS for delayed death inhibitors of the malarial parasite plastid, 96 hour incubation; P. falciparum luciferase reporter growth, 96 h; Potency, µM (highest dose often 28.7 µM), for inactives: at the highest dose activity change, negative = inhibition, actives largely listed as inhibitors; 6.9% of 320,000 active; AID 504834, 2011; further: on the % scale 0 is the no-effect control and ±100 the full control effect
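Cell-based qHTS: luciferase-tagged P. falciparum in erythrocytes (2% hematocrit, 0.05% parasitemia final) incubated with compounds for 96 hours, 37 C, 5% CO2; luciferase detection reagent then added and luminescence measured.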
Pf growth 48h = Primary qHTS for delayed death inhibitors of the malarial parasite plastid, 48 hour incubation; 5.9% of 310,000 active; P. falciparum luciferase growth in erythrocytes, 48 h; Potency, µM (top dose mostly 28.7 µM), for inactives: at the highest dose activity change, negative = inhibition, usual class: inhibitors; further: on the % scale 0 is the no-effect control and ±100 the full control effect
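Cell-based growth assay: transgenic P. falciparum expressing firefly luciferase, cultured in red cells within RPMI 1640 containing 0.5% w/v Albumax, 24 mM bicarbonate and gentamycin. A drop in luciferase activity indicates inhibition.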
The depositor's hits bear a star; ? = inconclusive; / = no result given; ! = not active in a repeat; [ ] = another dose, or the depositor's remark. Unless noted, the call rests on the fitted dose curve; in most records, active means well fitted curve in the direction sought with a large enough effect; inconclusive means small, poorly fitted or top-dose-only effect, or another doubt; inactive means no such curve, though single readings can be large; an effect the other way counts as inactive or inconclusive. Potency means the concentration at half of the fitted maximal effect.

SMILES | NS1 function inh | HCV inh | SARS PLP yeast | AMA1-RON2 inh | Pf growth 96h | Pf growth 48h
Cc1cc(OC(C)C(=O)N2C[C@H]3C[C@@H](C2)c2cccc(=O)n2C3)c2c(C)c(C)c(=O)oc2c1 (stereo partly drawn) | 14.2% | 3.6% | 13.4% | 2.2% | ? | 5.8%
CC1(OC(=O)C2CCCC2)C(=O)C=C2C=C(c3ccsc3)N(CCc3c[nH]c4ccccc34)C=C2C1=O (stereo not drawn) | ? | -19.2% | -0.5% | -25.8% | 13.1µM* | 9.28µM*
COc1ccc(Cl)cc1NC(=O)CN(C)CC(=O)Nc1ccccc1-c1ccccc1 | / | ? | -5.6% | 49.6% | 11.7µM* | ?
FC(F)Oc1ccc(NC(=S)NC23CC4CC(CC(C4)C2)C3)cc1 | 11.6% | ? | ? | 10.8% | 4.15µM* | 4.15µM*
CC1=C(C)SC(=C(C#N)c2nnc(N3CCOCC3)n2-c2ccccc2)S1 | -4.0% | -10.1% | 6.1% | 10.3% | 9.28µM* | ?
COc1cc(C(=O)NCCOc2cc(C)ccc2C(C)C)cc(OC)c1OC | -0.1% | 2.82µM* | -0.4% | -7.6% | 90.8% | 1.3%[0.00184 µM]
CCCCn1c(SCC(=O)Nc2ccccc2C(F)(F)F)nc2ccsc2c1=O | 0.1% | -9.1% | -15.3% | -6.1% | 11.7µM* | 0.3%
COC(=O)c1ccc(Cn2cnc3c(sc4nc(N5CCOCC5)c5c(c43)CCCC5)c2=O)o1 | ? | 11.2µM*! | -6.2% | -12.2% | 26.1% | 1.65µM*
COc1ccc(Nc2cc(C)nc3ncnn23)cc1 | / | -5.2% | / | -8.8% | / | /
Cc1nc2ccccc2c2oc(C(=O)N3CCN(c4ccc([N+](=O)[O-])cc4)CC3)cc12 | -0.7% | -17.9% | -0.7% | 18.2% | 22.2% | 4.8%
COC(=O)C(Cc1c[nH]c2ccccc12)NC(=O)c1cc(-c2ccc(OC)c(OC)c2)oc1C (stereo not drawn) | 2.3% | 10µM* | -13.2% | -1.8% | ? | 2.94µM*
COc1ccccc1-c1nnc(NC(C)=O)s1 | -2.4% | -17.8% | 2.6% | 0.0% | 7.38µM* | 196.3%
COc1ccccc1NS(=O)(=O)c1cc2c3c(c1)CC(=O)N3CCC2 | 5.9% | ? | -1.2% | -8.6% | 57.6% | 9.28µM*
Cc1c(C(=O)N2CCOCC2)oc2ccc(S(=O)(=O)N3CCCC3)cc12 | -0.7% | 7.3% | 7.7% | 11.4% | ? | -17.1%
Clc1nc(CN2CCCCC2)nc2sc3c(c12)CCC3 | 6.9% | ? | 10.2% | -1.9% | ? | -15.7%
N#CC1=C(N)SC(N)=C(C#N)C1c1ccc(C(F)(F)F)cc1 | 4.6% | 7.4% | -2.9% | / | 9.28µM* | -24.2%
Cc1cccc(Nc2nc(N)c([N+](=O)[O-])c(N3CCCC(C)C3)n2)c1 (stereo not drawn) | -14.7% | ? | -85.2% | ? | ? | 11.7µM*
COc1cc2nc(C3CCC3)nc(N3CCN(c4ccccc4OC)CC3)c2cc1OC | -28.9% | 3.16µM* | 29.2% | ? | ? | 13.1µM*
Cc1cc(NC(=O)C2CC(=O)N(c3ccccc3C)C2)no1 (stereo not drawn) | 11.4% | ? | 0.3% | -10.0% | 11.7µM* | 16.1%
CC1CCC(C(C)C)C(OCC(O)CNC(C)(C)C)C1 (stereo not drawn) | / | -7.7% | 0.3% | -0.1% | 5.22µM* | ?
CN(C)/C=N/c1c(C(=O)NCc2ccccc2)nnn1Cc1ccccc1 | -2.5% | -11.8% | -4.8% | -6.8% | 7.6% | 2.62µM*
COc1cccc(OC)c1C(=O)Nc1ccccc1N1CCCC1 | 3.3% | -19.7% | 5.3% | 16.5% | / | -14.4%
Cc1ccccc1NC(=O)CSc1nc2c(c(=O)n(C)c(=O)n2C)n1C | -5.0% | 5.1% | 9.0% | 11.2% | 40.9% | 3.8%
CCOC(=O)C1=CN(Cc2ccco2)S(=O)(=O)NC1c1cccc(OC)c1 (stereo not drawn) | / | 4.8% | 4.0% | 0.8% | / | /
Cc1ccc(C(=O)OCC(=O)Nc2ccccc2)cc1NC(=O)c1ccco1 | 2.0% | -8.5% | -3.1% | 46.5% | 31.0% | 19.8%
SMILES | NS1 function inh | HCV inh | SARS PLP yeast | AMA1-RON2 inh | Pf growth 96h | Pf growth 48h
CCOC(=O)C(NC(C)=O)(NC(C)C)C(F)(F)F (stereo not drawn) | 1.3% | 9.6% | 0.3% | 0.8% | 24.7% | 16.0%
COc1ccccc1C(=O)Nc1nnc(SCC(=O)NCC2CCCO2)s1 (stereo not drawn) | 1.4% | -1.2% | 0.5% | -15.9% | 75.4% | 184.9%
COc1ccc(CC(=O)N(Cc2ccccc2)c2ccc(C)cc2)cc1S(=O)(=O)N1CCOCC1 | / | -9.5% | 2.2% | 65.5% | 13.1µM* | ?
CCN=C1NN=C(c2cc(C)n(CCc3ccccc3)c2C)CS1 | / | -28.7% | -6.8% | 32.0% | ? | ?
CC(C)Cn1c(SCC(=O)N2CCCc3ccccc32)nc2ccccc2c1=O | 11.4% | ? | -0.2% | -8.7% | ? | ?
Cc1ccc(S(=O)(=O)n2ccc(=O)[nH]2)cc1 | -1.2% | 9.8% | 0.6% | 1.1% | 0.0% | 59.8%
Cc1noc(C)c1S(=O)(=O)NCc1ccc(CN(C)C)cc1 | / | 18.3% | -10.4% | 16.6% | -22.8% | -11.6%
CCOC(=O)c1ccc(N2C(=O)c3n[nH]c(C)c3C2c2ccc(OC)c(OC)c2)cc1 (stereo not drawn) | -12.6% | 12.1% | -5.5% | -9.5% | 9.28µM* | ?
CN1CCN(C(=O)c2ccc3c(c2)N(Cc2ccc(F)cc2)C(=O)c2ccccc2S3=O)CC1 (stereo not drawn) | -6.1% | -24.6% | 5.6% | 20.8% | 47.8% | ?
CC(=O)Nc1ccc(S(=O)(=O)Nc2nc3cc4c(cc3nc2Cl)OCCO4)cc1 | 8.5% | 16.2% | 0.4% | 13.8% | 18.2% | -3.3%
CC[C@H](C)[C@H]1CNC(=O)C(=O)N1CC1CCN(CCc2ccccc2)CC1 | / | 1.2% | / | -8.5% | / | /
CCOC(=O)c1sc(N2C(=O)C(O)=C(C(=O)c3ccc(C)o3)C2c2cccc([N+](=O)[O-])c2)nc1C (stereo not drawn) | ? | ? | 2.2% | 32.6% | 14.7µM* | 30.6%
CC1(C)OC(=O)N(NCc2ccccc2)C1(C)O (stereo not drawn) | 1.3% | -10.6% | -1.9% | 0.0% | 6.8% | 1.4%
SC(COCc1ccccc1)CN1CCN(Cc2ccc3c(c2)OCO3)CC1 (stereo not drawn) | 14.0% | -25.6% | -30.2% | 25.1µM* | 8.28µM* | ?
COc1ccc(C(=O)Nc2nc(CC(=O)NCCc3ccccc3)cs2)cc1 | / | 10µM* | -0.4% | -0.5% | 31.4% | 15.5%
CNC(=O)[C@H](Cc1c[nH]c2ccccc12)NC(=O)[C@@H](CC(=O)NO)CC(C)C | / | / | / | / | 10.7% | 3.79µM*
COc1ccc(CN(C(=O)c2ccc(-c3ccccc3)[nH]2)C(C(=O)NCC2CCCO2)c2ccc(C)o2)cc1 (stereo not drawn) | -8.8% | -19.0% | -9.4% | ? | 6.57µM* | 8.28µM*

Compound activity deposited in PubChem BioAssay by National Center for Advancing Translational Sciences (NCATS).
